# Assay results published in PubChem BioAssay (Tox21).
# Records with an inconclusive call do not appear. Values without a mark were called inactive. Calls of active or inactive are those of the source. Calls come from the whole dose curve; as a rule, active = well fitted cell-killing curve with a large enough effect in the repeat runs; inconclusive = weak or mixed curves, or effect the other way; inactive = flat fitted curve, though single readings scatter. Where a SMILES comes first, the peptide text is derived from it.
# Assay: qHTS assay to identify small molecule agonists of the androgen receptor (AR) signaling pathway in the presence of an antagonist - cell viability counter screen (AID 1259379); note: nearly all actives have a fitted effect of over 25% in size
# Settings: MDA-kb2 viability, CellTiter-Fluor, 16 h; series mostly up to 92.4 µM
# Excerpt: National Center for Advancing Translational Sciences [NCATS]
# NIH Chemical Genomics Center [NCGC]
# U.S. Environmental Protection Agency [EPA]
# National Institutes of Environmental Health Sciences [NIEHS]
# National Toxicology Program [NTP]
# U.S. Food and Drug Administration [FDA]
# Androgen receptor (AR) is an important member of nuclear receptor family. Its signaling plays a critical role in AR-dependent prostate cancer and other androgen related diseases. Considerable attention has been given in the past decades to develop methods to study and screen for the environmental chemicals that have the potential to interfere with metabolic homeostasis, reproduction, developmental and behavioral functions. Therefore AR binding assay for screening against androgen agonists and antagonists can be used to identify potential endocrine disruptors.
# MDA-kb2 cells (from ATCC, deposited by Wilson et al.) are human breast carcinoma cells that were stably transfected with a luciferase reporter gene under control of the MMTV promoter that contains response elements for both androgen receptor (AR) and glucocorticoid receptor (GR). This particular screening for measuring luciferase reporter gene activity using MDA-kb2 cells against Tox21 10K library compounds is a confirmation study on agonist mode screening in the presence of AR-antagonist compound (Nilutamide) at 3.0uM final concentration. The cytotoxicity of the compounds was tested in parallel by measuring the cell viability using CellTiter-Fluor assay system (Promega, Madison, WI) in the same wells.
# Tox21 Assay Protocol Summary:
# MDA-kb2 cells (cells cultured without CO2) were dispensed at 3,000 cells/well in 4uL of culture medium into white wall/solid-bottom 1536-well plates (Corning Life Sciences, Corning, NY) using a Multidrop Combi (Thermo Fisher Scientific Inc., Waltham, MA) dispenser. The assay plates were incubated at 37C and 0% CO2 for 5hr. One uL of 3.0uM (final concentration) Nilutamide or assay buffer was added using two separate tips of Flying Reagent Dispenser (FRD, Aurora Discovery, San Diego, CA). Then 23nL of compounds dissolved in DMSO at 15 concentrations and positive controls were transferred to the assay plates using a Pintool station (Wako, San Diego, CA). The assay plates were incubated at 37C and 0% CO2 for 16 hr. After 15hr incubation at 37C, 1uL/well CellTiter-Fluor reagent (Promega Corporation) was added to each well of the assay plates using FRD. After 1hr incubation at 37C and 0% CO2, the fluorescence signal was measured using a ViewLux plate reader (PerkinElmer, Shelton, CT).
# % is set by controls: 0 for no effect and ±100 for the full control effect.
Compound,outcome,"activity change, negative = cytotoxicity"
CC1=C(C(=O)O)N2C(=O)[C@@H](NC(=O)[C@H](N)c3ccccc3)[C@H]2SC1,inactive,
CC(=O)Nc1ccc(OC(=O)c2ccccc2OC(C)=O)cc1,inactive,
COc1cc2c(cc1OC)C(=O)C(CC1CCN(Cc3ccccc3)CC1)C2 (stereo not given),inactive,
C=CC(=O)OCC1CCCO1 (stereo not given),inactive,
Cc1ccc(C(C)NC(=O)[C@@H](NC(=O)OC(C)C)C(C)C)cc1 (stereo not given in full),inactive,
[O-][n+]1cccc(/C(Cl)=N/OC[C@@H](O)CN2CCCCC2)c1,inactive,
Cc1ncc([N+](=O)[O-])n1CC(C)O (stereo not given),inactive,
CC(C)C[C@@H]1[C@H](c2ccccc2)OC(=O)N1CCCN1CCCCCC1,inactive,
CN(C)CCN(C)CCO,inactive,
O=C(CCCl)NCCc1ccccc1,inactive,
N[C@@H](Cc1ccc(O)cc1)C(=O)O,,0.232% [at 8.39 µM]
C/C(=C1\CCOC(=O)S1)N(C=O)Cc1cnc(C)nc1N,inactive,
COC(=O)CCCCC(=O)O,inactive,
CCCCCC/C=C/C(=O)OC,inactive,
NCC1(Cc2noc(=O)[nH]2)CCCCC1,inactive,
CC(C)C1OCCN1CCOC(=O)NCCCCCCNC(=O)OCCN1CCOC1C(C)C (stereo not given),inactive,
CSc1cnccn1,inactive,
CC(=O)N[C@@H](CO)C(=O)N[C@@H](CC(=O)O)C(=O)N[C@@H](CCCCN)C(=O)N1CCC[C@H]1C(=O)O (Ac-SDKP-OH),inactive,
CC(=O)C(C)O (stereo not given),inactive,
Nc1nc(-c2ccccc2)c(Br)c(=O)[nH]1,inactive,

Compound,outcome,"activity change, negative = cytotoxicity"
CCOCCOCC,inactive,
CC/C(C)=N\O[Si](C)(O/N=C(\C)CC)O/N=C(\C)CC,inactive,
CCCC(=O)Nc1ccc(OCC(O)CNC(C)C)c(C(C)=O)c1 (stereo not given),inactive,
CC1(C)CC(OC(=O)CCCCCCCCC(=O)OC2CC(C)(C)NC(C)(C)C2)CC(C)(C)N1,,0.897% [at 19 µM]
Cc1ccccc1C(N)=O,inactive,
CC(=O)CCC1=C(C)CCCC1(C)C,inactive,
CC(O)COC(C)(C)C (stereo not given),inactive,
CO/N=C(/C(=O)N[C@@H]1C(=O)N2C(C(=O)[O-])=C(C[n+]3ccn4ncccc43)CS[C@H]12)c1nsc(N)n1,inactive,
CCN(CC)CCN,inactive,
CC1(C)O[C@H]2CC(=O)OC[C@]23[C@H]2CC[C@@]4(C)[C@H](c5ccoc5)OC(=O)[C@H]5O[C@]54[C@]2(C)C(=O)C[C@@H]13,inactive,
OC[C@@H](O)C(O)[C@@H](O)CO (stereo not given in full),inactive,
O=C(O)c1cc2ccccc2nc1C(=O)O,inactive,
COC(=O)c1cccc(Cl)c1,inactive,
CCCCSCCCC,inactive,
CCOC(=O)CC1(C)OCC(C)O1 (stereo not given),inactive,
C=C(C)[C@@H]1CC=C(C)C(=O)C1,inactive,
Cc1c(NC(=O)c2cccnc2)c(=O)n(-c2ccccc2)n1C,inactive,
CC(=O)OCC(=O)Nc1cc(C#N)cc(NC(=O)COC(C)=O)c1Cl,inactive,
COCCc1ccccn1,inactive,
CCC(C)OC(C)CC (stereo not given),inactive,
